Screening data (PubChem BioAssay)
Hits are enriched below; roughly 11% of the tested compounds scored in any of these assays.
Insulin prom inh: inhibitors of insulin promoter-driven GFP, primary screen, imaging, TRM-6 cells (human fetal islet line), eGFP reporter, cell count. inhibition, % at 2 µM. 130,000 tested, 0.9% active. reporter expression induced with tamoxifen;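 active = inhibition above the mean plus 3 SD, with well images judged a real hit on visual review, cut at about 60% in these data, passing the limit was not always enough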
L major viab: Leishmania major promastigote growth inhibition, primary screen. Leishmania major promastigotes, resazurin fluorescence viability. inhibition, % at 10 µM. 200,000 tested, 9% active; in the data active = inhibition above about 50%;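 also: promastigotes grown with compound for 44 hours at 28 °C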
Ins promoter up: insulin promoter activators in MIN6 cells, imaging, high-content screening, mouse beta cells | MIN6 insulin promoter-GFP reporter; stronger effect = higher value | AID 1625, 2009 | z-score at 5 µM | 190,000 tested, 0.3% active;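 active = z-score above 3 at 5 µM with at least 500 cells counted in the well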
Autophagy mod: autophagy modulators in MEF cells, primary screen, imaging, high-content, MEF GFP-LC3. AID 463193, 2010. MEF GFP-LC3 puncta imaging; test concentration mostly 10 µM. calls only at 10 µM (by protocol). 190,000 tested, 0.98% active;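 active = percentage of spot-positive cells more than 3 SD above its plate mean, without a fluorescence outlier flag or 80% toxicity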
WT yeast gro inh: growth inhibition of WT strain, primary screen, mitochondrial fusion inhibitor project, WT and mutant strains, chemical genetic; mitochondrial fusion phenotypic screen; inhibition, % at 10 µM; 190,000 tested, 2.1% active; in the data active = inhibition above about 58%; tested in S. cerevisiae
A number is an active result; - = inactive; ? = inconclusive; . = no result shown; + = active, no number.

SMILES	Insulin prom inh	L major viab	Ins promoter up	Autophagy mod	WT yeast gro inh
COC(=O)c1sccc1NC(=O)COc1ccc(F)cc1Cl	.	-	-	-	-
CC(Oc1ccccc1)C(=O)N1CCN=C1SCc1ccccc1 (stereo not given)	.	-	-	-	-
CCOC(=O)N1CCN(C(=O)CCNS(=O)(=O)c2ccc3c(c2)c(=O)n(C)c(=O)n3C)CC1	-	-	-	-	-
CC1=CC2=NC(=O)/C(=C\c3ccc(-c4ccc(Cl)cc4)o3)C(=N)N2O1	-	-	-	+	-
COc1ccccc1-n1cc(-c2ccc(Cl)cc2)[nH]c1=O	-	-	-	-	-
C=CCc1ccccc1OCC(O)CN1CCN(c2ccc(OC)cc2)CC1 (stereo not given)	.	70	-	-	-
COc1cc(N=Nc2cccc(S(N)(=O)=O)c2)c2ccccc2c1N	.	.	5.92	.	.
Cc1ccc(C)c(NC(=O)c2ccccc2NS(=O)(=O)c2cc([N+](=O)[O-])ccc2C)c1	-	63	-	-	80
NS(=O)(=O)c1ccc(NC=C2C(=O)OC3(CCCCC3)OC2=O)cc1	-	-	3.8	-	-
Cc1ccc2nc(NNC(=O)c3ccc(S(=O)(=O)N4CCc5ccccc5C4)cc3)sc2c1	?	100	-	-	-
CC1=C([N+](=O)[O-])C(c2ccccc2)C2=C(N1)c1ccccc1C2=O (stereo not given)	-	-	-	+	-
COc1ccc(N2C(=O)CC(NNC(=O)c3ccc(Br)s3)C2=O)cc1 (stereo not given)	.	-	-	-	-
O=C(Nc1ccc(CN2CCOCC2)cc1)c1ccc(-c2ccc(Cl)cc2Cl)o1	.	74	-	-	-
COc1cccc(C2=NOC(C(=O)N3CCN(Cc4ccccc4)CC3)C2)c1OC (stereo not given)	-	-	-	-	-
CN(C)/C=C\C(=C/C(=O)C(F)(F)F)Nc1ccccc1Oc1ccccc1	.	-	.	-	-
COc1ccc(NC(=S)NCCN2CCOCC2)cc1	.	-	-	-	-
O=C(/C(=C\c1ccccc1)c1nc2ccccc2[nH]1)c1ccc(Cl)cc1	.	100.2	-	-	-
COc1c(F)c(F)c(C(=O)Nc2ccc(N3CCN(C(C)=O)CC3)c(Cl)c2)c(F)c1F	-	-	-	-	-
CC12CCC(C(=O)N(CC3CO3)C1=O)C2(C)C (stereo not given)	.	-	-	-	-
CSCC[C@H](NC(=O)Nc1ccc(OC(F)(F)F)cc1)C(=O)O	.	.	-	.	.
COc1cnc(-c2ccccn2)nc1Sc1ccc(F)cc1	-	93.8	-	-	67.8
COc1ccc(NC(=S)Nc2cccc3cnccc23)cc1	-	-	-	-	-
CCOC(=O)C1=C(c2cccc(Oc3ccccc3)c2)NC(=S)NC1C (stereo not given)	-	-	-	-	64
Cc1c(C(=O)NN2CCN(C)CC2)cccc1[N+](=O)[O-]	-	-	.	-	-
Cc1cc(C(=O)N/N=C/c2cc(Cl)cc([N+](=O)[O-])c2O)n[nH]1	.	.	-	.	.
SMILES	Insulin prom inh	L major viab	Ins promoter up	Autophagy mod	WT yeast gro inh
N#CC(C#N)=Cc1ccc(OCC(=O)N2CCOCC2)cc1	-	-	-	-	-
c1nc(NC2CCCC2)c2[nH]cnc2n1	-	-	-	-	-
Fc1ccc(Cn2cccc2C2=NC(c3ccccc3)CO2)cc1 (stereo not given)	-	-	-	-	-
CCOc1ccccc1OCCOCCN1CC(C)OC(C)C1 (stereo not given)	-	63	-	-	-
O=C(CSC1=Nc2ccccc2C2CC=NN12)Nc1ccc2c(c1)OCO2 (stereo not given)	?	55	-	-	-
O=C(NCCN1C(=O)S/C(=C\c2ccccc2)C1=O)c1cc(S(=O)(=O)N2CCOCC2)c(Cl)cc1Cl	.	-	-	-	-
O=C(C1CCN(Cc2ccccc2)CC1)N1CCN(C/C=C/c2ccccc2)CC1	-	-	-	+	-
COc1ccc(CCNC(=O)CC(NC(=O)c2ccccc2Cl)c2ccccc2)cc1 (stereo not given)	-	75	-	-	-
CC1=NN(C(=O)CSCc2ccccc2)C(O)(c2ccc(F)cc2)C1 (stereo not given)	.	99	-	-	-
O=C(c1ccncc1)c1ccc(N2CCN(C3CC(=O)N(Cc4cccs4)C3=O)CC2)cc1 (stereo not given)	.	-	-	-	-
Cc1nnc2n(-c3ccccc3)c(=O)c3c4c(sc3n12)COC(C(C)C)C4 (stereo not given)	-	-	.	-	-
Cc1ccc(/C=C/C(=O)c2ccccc(=O)c2O)cc1C	-	97.2	-	-	-
CN1CCN(c2ccc(C(=O)NC3CCCCC3)cc2[N+](=O)[O-])CC1	.	-	-	-	-
